Bioassay records: PubChem, National Center for Advancing Translational Sciences (NCATS)
Many of the other results were omitted from the sample, so hits are more common in it than they were.
VDR inhibitor: inhibitors of human vitamin D receptor; Potency, µM, inactives show max response, negative = inhibition, actives largely listed as inhibitors; VDR-SRC2-3 peptide fluorescence polarization, 2 h; P11473; 400,000 tested, 0.93% active; note: % is set by controls: 0 for no effect and ±100 for the full control effect
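Signal is fluorescence polarization, reporting how far test compounds block the interaction of VDR with the SRC2-3 coregulator peptide after a 2 h room-temperature incubation.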
ALOX12 inh: blocks human arachidonate 12S-lipoxygenase | P18054 | 580,000 tested, 1.1% active | AID 1671190 | Potency, µM (highest dose often 108 µM), for the others: top-dose activity change, negative = inhibition, hits mostly inhibitors | purified 12hLO, xylenol orange hydroperoxide absorbance; note: % is set by controls: 0 for no effect and ±100 for the full control effect
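Hydroperoxide product was detected by ferrous iron/xylenol orange as the 573 to 405 nm absorbance ratio. Arachidonic acid at 40 uM (final) was turned over for 30 min at room temperature by 150 nM human 12hLO, pH 7.0 Hepes buffer, after 15 min compound preincubation.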
Glioma ERSR ind: ER stress response induction in glioma. 420,000 tested, 0.02% active. U87-MG GRP78 promoter luciferase reporter, 16 h. Potency, µM, for inactives: at the highest dose activation, most hits filed as activators. AID 602332; note: series mostly up to about 76 µM; % of control where 0% means no effect; nearly all actives have a fitted effect of over 35% in size
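Stably transfected U87-MG glioma cells carrying a GRP78-based luciferase sensor; 16 h compound incubation. Luminescence end-point read 10 min after Bright-Glo addition at room temperature.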
G9a block: inhibitors of human histone lysine methyltransferase G9a | G9a H3K9 monomethylation, AlphaScreen, 2 h | Potency, µM (top dose mostly 102 µM), without a hit: at the top dose activity, negative = inhibition, usual class: inhibitors | 350,000 tested, 8.8% active | AID 504332; note: % is set by controls: 0 for no effect and ±100 for the full control effect; nearly all actives have a fitted effect of over 75% in size
Target sequence (Q96KQ7 913-1193 limits assumed): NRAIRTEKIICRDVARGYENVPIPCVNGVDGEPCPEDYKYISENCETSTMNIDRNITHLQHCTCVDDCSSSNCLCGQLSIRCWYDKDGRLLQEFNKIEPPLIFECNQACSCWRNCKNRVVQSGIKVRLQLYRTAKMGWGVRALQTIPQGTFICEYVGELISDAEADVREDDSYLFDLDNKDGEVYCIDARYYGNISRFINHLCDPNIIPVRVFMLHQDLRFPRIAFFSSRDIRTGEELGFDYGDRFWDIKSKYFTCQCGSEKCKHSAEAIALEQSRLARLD
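G9a (20 nM) preincubated 15 min RT with compounds, then 500 nM biotinylated H3K9 peptide and 20 uM SAM added; 2 h RT reaction. Monomethyl-H3K9 product detected by AlphaScreen with anti-H3K9me1 antibody, streptavidin donor and anti-rabbit IgG acceptor beads.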
Sfp inh: Sfp phosphopantetheinyl transferase inhibition. Q9F4F7. 310,000 tested, 3.5% active. AID 1490. Potency, µM, without a hit: largest response in the series, negative = inhibition, hits mostly inhibitors. Biochemical Sfp PPTase activity, qHTS;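 note: the enzyme is Sfp with the accession as filed and its product quenches rhodamine fluorescence; 0% = enzyme reaction without inhibitor and -100% = no enzyme wells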
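Step 1, compound plus 15 nM Sfp-PPTase, 15 min, room temperature. Step 2, add rhodamine-CoA (5 uM) and BHQ-2-YbbR (12.5 uM). Step 3, read 525/598 nm fluorescence at 0 and 30 min.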
Numbers without * were called inactive; ? = inconclusive; · = not tested or not shown; [ ] = remark or other dose. Calls come from the whole dose curve; as a rule, active = well fitted curve in the direction sought with a large enough effect; inconclusive = small, poorly fitted or top-dose-only effect, or another doubt; inactive = no such curve, though single readings can be large; an effect the other way counts as inactive or inconclusive. Potency is the fitted concentration of half-maximal effect.

SMILES | VDR inhibitor | ALOX12 inh | Glioma ERSR ind | G9a block | Sfp inh
CC(NC(=O)CSc1nnc(COc2ccccc2Cl)n1C)c1cccc2ccccc12 (stereo not drawn) | · | -16% | · | · | ·
Cc1ccc(-c2csc3n[nH]c(=S)n23)cc1 | -33% | ? | -1% | 1.4µM* | 13µM*
Cc1cc(C)n2c(Br)c(CSc3nc4ccccc4o3)nc2n1 | -7% | ? | 5% | ? | 50µM*
O=C(O)c1ccc2c3c(cccc13)C(=O)N(c1ccccc1)C2=O | 27% | -28% | -3% | 20µM* | 5%
COc1ccc(C(=O)NC(=S)Nc2ccc(Cl)c(C(=O)O)c2)cc1 | 4% | 7.1µM* | 2% | 50µM* | -15%
COc1cc(-c2nc3ccccn3c2/N=C/c2ccc(F)cc2)ccc1O | 0% | -29% | 0% | 35µM* | 50µM*
CCCCOC1(c2ccccc2)NC(=S)NN=C1c1ccccc1 (stereo not drawn) | · | · | · | 45µM* | 6%
Cc1ccc(C)c(N2CCN(C(=O)Cc3cn(C)c4ccccc34)CC2)c1 | 3% | ? | 0% | 40µM* | ?
CCOc1ccccc1C(=O)Nc1nnc(SCC(=O)N2CCOCC2)s1 | -1% | -1% | -3% | -4% | 13%
O=C(COc1ccccc1)N1CC[C@H](c2nnc(-c3ccccc3)o2)C1 | · | 19%[176 µM] | · | · | ·
COc1ccc([N+](=O)[O-])c(C=CC(=O)c2ccccn2)c1 | · | -22% | -11% | · | ·
Cc1nc(-c2ccc(F)cc2)n(CC(=O)Nc2ccc(C(C)C)cc2)c(=O)c1CCO | · | 7% | · | · | ·
O=C(Nc1cccc(-c2nnc3n2CCCC3)c1)c1ccc(F)cc1F | · | 11% | · | · | ·
CCOC(=O)c1sc2cccc(F)c2c1S(=O)(=O)N1CCN(c2cccc(Cl)c2)CC1 | -1% | ? | -3% | 8.9µM* | ·
O=C(Nc1ccc(N2CCOCC2)cc1)C1CCN(C(=O)OCc2ccccc2)CC1 | 8% | 241% | -5% | 40µM* | 19%
CCN(CC)C(=O)Cn1c(C)c(/C=C/c2cc[n+](C)cc2)c2ccccc21 | 0% | ? | -2% | ? | 17%
O=C1c2ccccc2C(Nc2ccc3c(c2)OCCO3)N1Cc1ccccc1 (stereo not drawn) | -2% | · | -6% | 45µM* | 1%
Cn1c(CSCc2ccc(Cl)cc2)n[nH]c1=S | 13% | ? | -2% | 10µM* | 13%
CC1(C)CC(=O)C(C=Nc2cccnc2/N=C/C2=C(O)CC(C)(C)CC2=O)=C(O)C1 | 1% | -26% | -3% | ? | 20%
Cc1cc(C)c2nc(C)cc(C(=O)O)c2c1 | · | -18% | · | · | ·
COc1ccc(CNC(=O)COC(=O)c2cc(-c3ccc(Cl)s3)nc3ccccc23)cc1 | -9% | 71% | -1% | ? | -11%
CC(=O)c1cccc(OCc2cc(C(=O)N(C)CCC3CCOCC3)no2)c1 | 7% | 1% | 6% | 45µM* | 21%
Cc1ccc(N2C(=O)N3[C@H](c4ccc(F)cc4)[C@@H]4C(=O)N(C5CCCCC5)C(=O)[C@@H]4[C@]3(Cc3ccccc3)C2=O)cc1 | -11% | -21% | -2% | · | 14%
N/N=C(\Cc1cscn1)c1ccc(O)cc1O | 6% | 16% | 7% | 10µM* | -24%
FC(F)(F)c1cccc(CNC2c3ccccc3-c3ccccc32)c1 | -4% | ? | -5% | 1.1µM* | ?
SMILES | VDR inhibitor | ALOX12 inh | Glioma ERSR ind | G9a block | Sfp inh
O=c1c2c3c(sc2n(CCN2CCCCC2)c(=O)n1Cc1ccco1)CCCCC3 | -11% | -24% | -2% | 50µM* | -2%
CN1CCN(Cc2c(O)ccc3cc(Br)ccc23)CC1 | ? | 5.6µM* | 1% | 5µM* | -7%
CCOC(=O)Cc1csc(NC(=S)NC(=O)c2ccccc2)n1 | 5% | -11% | -14% | ? | 16µM*
CCn1c(C(=O)NCC(=O)NC2CC2)cc2ccccc21 | · | 47% | · | · | ·
Cc1ccc(NC(=O)Nc2ccc3c(c2)nc(C)n3C)cc1 | -13% | 0% | -8% | 5% | 9%
CC(C)(C)OC(=O)N1Cc2ccccc2C[C@H]1C(=O)N1CCC[C@H]1C(=O)O | 6% | -13% | -6% | 18µM* | 8%
Cc1cc(NC(=O)CN2CCN(C(=O)c3ccc(Br)cc3)CC2)no1 | · | 3% | · | · | ·
O=C(/C=C/c1ccco1)NCc1ccccn1 | -11% | 4% | -3% | 35µM* | -65%
COc1ccc(N2C(=O)CC(Sc3ncn[nH]3)C2=O)c(OC)c1 (stereo not drawn) | 0% | -2% | -2% | 1.3µM* | 5.6µM*
COc1ccc(C(=O)Nc2ccc3nc(C)[nH]c3c2)c(OC)c1 | · | -7% | · | · | ·
O=S(=O)(c1cccc(F)c1)N1CCC(N2CCOCC2)CC1 | · | -2% | · | · | ·
